# Compound activity deposited in PubChem by National Center for Advancing Translational Sciences (NCATS).
# Only some compounds are listed: those with a hit (about 10% of all), similar ones and a draw of the others.
# CtBP-E1A blk: qHTS Assay for Inhibitors of the CtBP/E1A Interaction. AID 651724, 2012. activity change, % (concentration not given with the values). AlphaScreen GST-E1A/His-CtBP binding, 1536-well; active compounds read low. actives 0.49% (n = 340,000); in the data active = activity change below about -65%; inconclusive = mostly about -30% to -63%
#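 Steps: dispense buffer (Tris pH 8.0, NaCl 300 mM, TCEP 1 mM, BSA, Tween 20); add 5X protein mix (GST-E1A, His-CtBP, 125 nM each); pin 23 nL compound; 2 h at 37 °C, dark; add 5X beads (50 ug/mL); 1 h; read.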
# Six1-Eya2 inh: qHTS Assay for Inhibitors of the Six1/Eya2 Interaction; Homeobox protein SIX1 (Homo sapiens) + Protein phosphatase EYA2 (Homo sapiens), …; AlphaScreen GST-Six1/His-Eya2 binding, biochemical; active compounds read low; activity change, % (test concentration not listed); AID 651725, 2012; actives 0.56% (n = 360,000); in the data active = activity change below about -65%; inconclusive = mostly about -30% to -63%
#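 GST-Six1 + His-Eya2 (5X stock: 250/500 nM); Tris pH 8.0, 300 mM NaCl, 0.05% BSA, 0.02% Tween 20; GSH donor/Ni acceptor beads; 1 h 37 °C dark; AlphaScreen readout.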
# G9a block: qHTS Assay for Inhibitors of Histone Lysine Methyltransferase G9a; Histone-lysine N-methyltransferase EHMT2 (Homo sapiens), Q96KQ7; G9a H3K9 monomethylation, AlphaScreen, 2 h; actives 8.8% (n = 350,000); Potency, µM (top dose mostly 102 µM), most hits filed as inhibitors; also: nearly all actives have a fitted effect of over 75% in size
#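 Chemiluminescent proximity detection of H3K9 monomethylation, read after 10 min bead incubation in the dark. Reaction: 20 nM G9a, 500 nM biotin-H3K9 peptide, 20 uM SAM cofactor, 2 h, room temperature, following 15 min enzyme-compound preincubation.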
# BAZ2B block: qHTS Assay for Inhibitors of BAZ2B; Bromodomain adjacent to zinc finger domain protein 2B (Homo sapiens), Q9UIF8; AlphaScreen BAZ2B-H3K14Ac peptide displacement; Potency, µM (top dose mostly 114 µM), actives largely listed as inhibitors; actives 4.4% (n = 360,000); also: nearly all actives have a fitted effect of over 60% in size
#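 AlphaScreen displacement of biotin-H3(5-23)K14Ac peptide (50 nM final) from BAZ2B (50 nM final) in PBS pH 7.4, 0.01% Tween-20; complex preformed 30 min RT, then compounds (top 110 uM) 30 min RT, beads 20 min dark.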
# HP1b binding inh: HTS for Inhibitors of HP1-beta Chromodomain Interactions with Methylated Histone Tails | Chromobox protein homolog 1 (Homo sapiens), P83916 | AlphaScreen HP1-beta / biotin-H3K9me3 peptide binding | Potency, µM (top dose mostly 114 µM), actives largely listed as inhibitors | actives 0.56% (n = 390,000) | AID 540317, 2011; also: nearly all actives have a fitted effect of over 70% in size
#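 AlphaScreen: HP1-beta (50 nM) preformed 30 min with biotin-H3(1-18)K9me3 peptide (50 nM) in PBS pH 7.4, 0.01% Tween-20. Compound added for 30 min at RT, then streptavidin donor/nickel chelate acceptor beads (10 ug/mL) for 30 min.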
# JMJD2A Tudor inh: qHTS Assay for Inhibitors of JMJD2A-Tudor Domain; Lysine-specific demethylase 4A (Homo sapiens), O75164; AlphaScreen JMJD2A-Tudor / H3K4me3 peptide binding; Potency, µM (series often up to 114 µM), actives largely listed as inhibitors; actives 4.4% (n = 390,000); AID 504339, 2011; also: nearly all actives have a fitted effect of over 50% in size
# Hits are given with their value; - = inactive; ? = inconclusive; . = no result given; [ ] = remark or other dose. Unless noted, calls follow the shape of the dose curve; as a rule, active = well fitted inhibition curve with a large enough effect; inconclusive = small, poorly fitted or top-dose-only effect; inactive = no such curve, though single readings can be large or run the other way.
SMILES,CtBP-E1A blk,Six1-Eya2 inh,G9a block,BAZ2B block,HP1b binding inh,JMJD2A Tudor inh
CC(=Nc1ccccc1)C1=C(O)CCCC1=O,-,-,?,-,-,25µM
O=C(NC1(O)C(=O)c2ccccc2C1=O)c1c(Cl)cccc1Cl,-,-,56µM,-,-,-
CC1CC(NC(=O)CC#N)CC(C)(C)C1 (stereo not drawn),-,-,.,-,-,-
COc1ccc(NC(=O)CCNC(=O)C2CCN(S(=O)(=O)c3ccc(OC)cc3)CC2)cc1,-,-,-,-,-,-
CN(C)c1ccc(C(O)c2cc3ccccc3s2)cc1 (stereo not drawn),?,?,.,.,?,31.6µM
CCOC(=O)C1CCN(C(=O)CCS(=O)(=O)Cc2ccccc2)CC1,-,-,50.1µM,-,-,-
COC(=O)c1ccc(OCC2c3cc(OC)c(OC)cc3CCN2C(=O)c2ccccc2F)cc1 (stereo not drawn),.,.,-,-,-,-
CCN1CCN(CC(=O)N2CCCC(C(=O)c3ccc(Oc4ccccc4)cc3)C2)CC1 (stereo not drawn),.,-,35.5µM,50.1µM,-,-
CSc1ccc(-c2sc(Nc3ccccc3)n[n+]2-c2ccccc2)cc1,-,?,35µM,45µM,-,56µM
COc1ccc(N2C(=S)NC(C)(C)CC2(C)c2ccc(OC(C)=O)cc2OC(C)=O)cc1 (stereo not drawn),-,-,79.4µM,?,-,-
Cc1ccccc1C(=O)NC(=S)NCc1ccccc1,-,-,-[0.501 µM],-,-,-
CC1=NOC(=O)/C1=C\c1ccc(-c2ccc(Cl)cc2Cl)o1,-,-,8.91µM,?,-,?
CC(=O)NCC(=O)OCC(=O)c1ccccc1,-,-,-,-,-,-
O=c1c(-c2ccc(Cl)cc2)nc2cnc(N3CCNCC3)nc2n1CCc1ccccc1,.,.,-[0.501 µM],.,.,.
Cc1cc(Br)ccc1OCCOCCN1CCCC1,.,-,.,?,-,25µM
O=C1CCc2cc(S(=O)(=O)Nc3ccccn3)ccc2N1,.,.,.,.,.,-
CCOc1ccc(CCNC(=O)CCCc2nnc3n(CCCOC)c(=O)c4sccc4n23)cc1,.,.,-,-,-,-
CC(CNC(=O)c1ccc(Cn2c(SCc3ccccc3)nc3cccnc32)cc1)c1ccccc1 (stereo not drawn),.,.,-,-,-,-
N#CC1(c2ccccc2)CCC(NCCc2ccccc2)CC1 (stereo not drawn),.,-,25.1µM,56.2µM,-,50.1µM
COc1ccc(NC(C)=O)cc1NC(=O)c1cccc(S(=O)(=O)N2CCN(Cc3ccccc3)CC2)c1,-,-,-[0.501 µM],-,-,-
C=C(C)C(=O)NNc1ccccc1,-,-,11µM,-,-,-
CC1(C)C2([N+](=O)[O-])CN3CC1([N+](=O)[O-])CN(C2)C3c1ccc(O)c(O)c1 (stereo not drawn),-,-,22.4µM,-,-,?
Cc1ccc(NCc2cccnc2)c(Br)c1,-,-,14.1µM,79.4µM,?,3.16µM
CC(C)c1ccc(C2C3=C(CC(c4ccco4)CC3=O)Nc3nc(C(F)(F)F)nn32)cc1 (stereo not drawn),.,.,.,.,-,-
CC(C)(C)C(=O)Nc1ccc2nc(SCC(=O)N3CCc4ccccc43)sc2c1,.,.,-,-,-,-
COC(=O)N/N=C(\C)c1ccc(OC(F)F)cc1,-,-,-,-,-,-
Cc1ccccc1N1C(S)=C(C#N)C(=O)NC1c1ccco1 (stereo not drawn),-,-,.,?,-,-
COc1ccc(-c2nc3sc(CCNC(=O)c4ccccc4C)c(C)n3n2)cc1,.,.,?,-,-,-
O=C(Nc1ccc(Cl)cc1C(=O)O)c1ccc2c(c1)C(=O)N(Cc1ccco1)C2=O,-,-,11µM,50µM,-,56µM
